Assay [1] deals with Cytochrome P450 3A4 (Homo sapiens) (UniProt P08684). Description: qHTS Assay for Activators of Cytochrome P450 3A4 (AID 885). Also: nearly all actives have a fitted effect of over 65% in size. A digest of the protocol: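 Using 20nM recombinant human CYP3A4 in potassium phosphate (200mM), substrate Luciferin-PPXE at 25uM, luminescent luciferin detection followed a 60-min RT NADPH reaction; data scaled to 57 uM ketoconazole.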
In general terms: In qHTS, concentration-response curves come from the screen itself.

Assay [2] has as its target Peroxisome proliferator-activated receptor delta (Homo sapiens) (UniProt Q03181). Description: qHTS assay for small molecule agonists of peroxisome proliferator-activated receptor delta signaling (AID 588534; calls by dose curve). A digest of the protocol:
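Agonist-mode beta-lactamase reporter readout (CCF4 dye, 2 h at RT) after 18 h at 37 °C exposure to a titration; Hill-equation fitting gave EC50 and maximal response.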

The target in assay [3] is Luciferin 4-monooxygenase (Photinus pyralis) (UniProt P08659). Description: Biochemical firefly luciferase enzyme assay for NPC (AID 624030). Also: nearly all actives have a fitted effect of over 70% in size. Also: potency is read from the fitted curve at half-maximal effect. A digest of the protocol: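 Counter-screen for direct inhibition of the luciferase enzyme by approved-drug library compounds, run at 10 nM enzyme in 50 mM Tris acetate (final). Luminescence was read within 5 min of enzyme-buffer addition and normalized to PTC124 versus DMSO (0%).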

Assay [4] addresses Vitamin D3 receptor (Homo sapiens) (UniProt P11473). In words: qHTS assay for small molecule agonists of vitamin D receptor signaling (AID 588543; calls by dose curve). A digest of the protocol:
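GeneBLAzer VDR-UAS-bla HEK293T cells in 2% charcoal-stripped FBS medium were dosed with compound titrations for 16 h at 37 °C; CCF4 β-lactamase readout (405 nm ex, 460/530 nm em). EC50 and efficacy from Hill fits, normalized to 50 nM calcitriol (100%) and DMSO (0%).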

Assay [5] is described as follows: qHTS assay for small molecule activators of the nuclear factor-kappa B (NF-kB) signaling pathway (AID 651749; active = well fitted activation curve with a large enough effect in the signal ratio; the % refers to the signal ratio; also: series mostly up to about 77 µM). The conditions noted are these: NF-kB-bla ME-180 cells, beta-lactamase FRET ratio, 16 h; activation: stronger effect = higher value. A digest of the protocol:
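Human ME-180 cervical cells with an NF-kB-bla construct; compounds added via 23 nL pin transfer, DMSO as vehicle; incubation 16 hr. Reporter activity measured by FRET disruption.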

Assay [6] is described as follows: qHTS assay for environmental chemicals that activate the Aryl hydrocarbon Receptor (AhR) signaling pathway (AID 651777). Also: nearly all actives have a fitted effect of over 15% in size. The conditions noted are these: 1A2-DRE human hepatoma cells, luciferase, 24 h; activation: stronger effect = higher value. A digest of the protocol: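 AhR activation is scored as a rise in luciferase from a stable DRE–CYP1A2 promoter construct in human hepatoma cells. Treatment lasts 24 hr at 37 C; detection uses One-Glo after 30 min at room temperature.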

Assay [7] has as its target Peroxisome proliferator-activated receptor alpha (Homo sapiens) (UniProt Q07869). Description: qHTS assay for small molecule agonists of the peroxisome proliferator-activated receptor alpha (PPARalpha) signaling pathway (AID 651778). The conditions noted are these: PathHunter PPARalpha complementation, chemiluminescence, 6 h; max response: stronger effect = higher value. The procedure, abridged:
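Cells plated at 2,000/well and held overnight at 37 C, 5% CO2, then compound added by pin tool for 6 hr; after PathHunter detection reagent and 60 min at room temperature, chemiluminescence from enzyme complementation was read.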

Assay [8] in a line: qHTS assay for small molecule activators of the human pregnane X receptor (PXR) signaling pathway (AID 720659; call rule not given here).
Assay [9] addresses Vitamin D3 receptor (Homo sapiens) (UniProt P11473). In words: qHTS for Inhibitors of the vitamin D receptor (VDR): Hit Validation in Primary Screen (AID 602199). Also: potency is read from the fitted curve at half-maximal effect. The conditions noted are these: VDR-coactivator inhibition assay, qHTS confirmation. A digest of the protocol:
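Fluorescence polarization assay of VDR binding to Alexa 647-labelled SRC2-3 coactivator peptide: 800nM VDR with 5uM LG19078 agonist, compounds, 2 h at room temperature, read Ex 620 nm/Em 688 nm.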

The target is the same in assay [10]. In words: qHTS for Inhibitors of the vitamin D receptor (VDR): Hit Validation using a Beta-Lactamase Assay (AID 602202). The procedure, abridged: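 Stably transfected HEK293 cells express a VDR–GAL4 DNA-binding-domain fusion driving a UAS beta-lactamase reporter, stimulated by agonist LG190178. Compounds were added 4 h after plating and incubated 18 h. A FRET beta-lactam substrate was then added for 2 h and cleaved substrate emission read at 447 nm.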

Assay [11] in a line: qHTS for Inhibitors of the vitamin D receptor (VDR): Hit Validation using a Cytotoxicity Assay (AID 602204). Also: nearly all actives have a fitted effect of over 75% in size. The procedure, abridged: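 First, 20,000 cells are dispensed per well. Next comes a 4 h incubation, then compound addition and an 18 h incubation. Finally, ATP-based luminescent reagent is added and plates are read after 30 min.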
For assay [12], the target named is Bifunctional 3'-5' exonuclease/ATP-dependent helicase WRN (Homo sapiens) (UniProt Q14191). Description: qHTS for Inhibitors of WRN Helicase: Confirmatory Assay for Cherry-picked Compounds. (AID 720497). Also: series mostly up to about 57 µM; nearly all actives have a fitted effect of over 65% in size. A digest of the protocol: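 WRN at 20 nM final was preincubated with compound for 15 min at room temperature; the reaction was started with 100 nM forked duplex oligonucleotide and 2 mM ATP (final). Red fluorescence (ex 525/em 598 nm) was read kinetically, with inhibition normalized to enzyme-only and buffer-only wells.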

Assay [13] is described as follows: qHTS for Inhibitors of WRN Helicase: Thiazole Orange DNA Binding Counterscreen (AID 720499).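 Also: drop in dye fluorescence marks compound binding to DNA; nearly all actives have a fitted effect of over 60% in size.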 A digest of the protocol:
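Here, compounds that displace thiazole orange (100 nM) from unlabeled DNA (50 nM) lower fluorescence, read at excitation 480 nm and emission 530 nm after a 15 min room-temperature incubation.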

For assay [14], the target named is RecQ-like DNA helicase BLM (Homo sapiens) (UniProt P54132). Description: qHTS for Inhibitors of WRN Helicase: BLM Helicase Counterscreen for WRN Inhibitors (AID 720503). Also: nearly all actives have a fitted effect of over 60% in size. A digest of the protocol: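 Steps: compounds added to 1 nM BLM in pH 8.0 Tris buffer with 2 mM MgCl2; 15 min room-temperature incubation; substrates added (100 nM DNA, 2 mM ATP final); discontinuous kinetic fluorescence measurement, reads spaced 15 min.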

In assay [15] the target is 3',5'-cyclic-AMP phosphodiesterase 4B (Homo sapiens) (UniProt Q07343). In words: qHTS Assay for Inhibitors of PDE-IV (AID 607; active = well fitted activation curve with a large enough effect in the main read-out, with a control signal flat, not every such curve was filed as active). The procedure, abridged: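 Live HEK293 cells with a modified cyclic nucleotide-gated (CNG) channel report intracellular cAMP via membrane-potential dye fluorescence (ex 535/em 590 nm). Endogenous PDE-IV was targeted. Compounds were tested at up to 22.9 uM final; RO 20-1724 100 uM served as control.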

The nature of assay [16]: qHTS assay for small molecule agonists of retinoid X receptor alpha signaling (AID 588544; calls by dose curve). The conditions noted are these: HEK293T RXRa-UAS-bla, beta-lactamase reporter, 18 h; 530 nm emission.
The target of assay [17] is Retinoic acid receptor RXR-alpha (Homo sapiens) (UniProt P19793). Described as above.
The nature of assay [18]: qHTS assay for small molecule agonists of the antioxidant response element (ARE) signaling pathway measured by Nrf2-dependant transcriptional activity (AID 720636; active = well fitted curve in the direction sought with a large enough effect in the repeat runs; an effect the other way counts as inactive or inconclusive;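 also: HepG2 cells with an ARE-driven luciferase reporter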). The procedure, abridged:
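First, ARE-luc HepG2 cells attached for 6 hr at 37 C in 1% dialyzed FBS medium. Next, compound or DMSO was added and incubated 16 hr. Finally, ONE-Glo reagent was added and luminescence measured after 30 min.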

Assay [19] in a line: qHTS assay for cell viability of the p53RE-bla HCT-116 cell line (AID 743292). Also: nearly all actives have a fitted effect of over 55% in size. The procedure, abridged: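 Quantitative high-throughput format: compounds in DMSO were pinned onto p53RE-bla HCT-116 cells (4,000/well) and incubated 16 h at 37 C. Total intracellular ATP, read by CellTiter-Glo luminescence, reflects viable cell number.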

Results filed as inconclusive are left out. This is one part of the list. Entries that show only a call come without a potency. Active and inactive are the calls of the source. Unless noted, calls follow the shape of the dose curve; as a rule, active = well fitted curve in the direction sought with a large enough effect; inconclusive = small, poorly fitted or top-dose-only effect, or another doubt; inactive = no such curve, though single readings can be large; an effect the other way counts as inactive or inconclusive.

Vitamin D3 receptor (Homo sapiens), sequence (P11473 whole entry, looked up): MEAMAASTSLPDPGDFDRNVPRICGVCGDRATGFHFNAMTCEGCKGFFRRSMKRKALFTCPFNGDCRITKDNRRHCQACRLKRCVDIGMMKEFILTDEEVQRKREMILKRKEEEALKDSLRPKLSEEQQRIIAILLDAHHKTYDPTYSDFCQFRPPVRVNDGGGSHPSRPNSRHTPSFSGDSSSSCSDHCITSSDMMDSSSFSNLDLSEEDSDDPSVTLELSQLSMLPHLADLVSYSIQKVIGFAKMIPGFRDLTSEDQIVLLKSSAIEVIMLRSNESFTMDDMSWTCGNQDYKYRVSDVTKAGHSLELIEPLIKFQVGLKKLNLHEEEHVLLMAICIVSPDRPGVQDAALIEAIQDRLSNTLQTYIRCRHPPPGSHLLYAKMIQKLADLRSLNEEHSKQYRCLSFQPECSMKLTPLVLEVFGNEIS
Luciferin 4-monooxygenase (Photinus pyralis), sequence (P08659 whole entry, looked up): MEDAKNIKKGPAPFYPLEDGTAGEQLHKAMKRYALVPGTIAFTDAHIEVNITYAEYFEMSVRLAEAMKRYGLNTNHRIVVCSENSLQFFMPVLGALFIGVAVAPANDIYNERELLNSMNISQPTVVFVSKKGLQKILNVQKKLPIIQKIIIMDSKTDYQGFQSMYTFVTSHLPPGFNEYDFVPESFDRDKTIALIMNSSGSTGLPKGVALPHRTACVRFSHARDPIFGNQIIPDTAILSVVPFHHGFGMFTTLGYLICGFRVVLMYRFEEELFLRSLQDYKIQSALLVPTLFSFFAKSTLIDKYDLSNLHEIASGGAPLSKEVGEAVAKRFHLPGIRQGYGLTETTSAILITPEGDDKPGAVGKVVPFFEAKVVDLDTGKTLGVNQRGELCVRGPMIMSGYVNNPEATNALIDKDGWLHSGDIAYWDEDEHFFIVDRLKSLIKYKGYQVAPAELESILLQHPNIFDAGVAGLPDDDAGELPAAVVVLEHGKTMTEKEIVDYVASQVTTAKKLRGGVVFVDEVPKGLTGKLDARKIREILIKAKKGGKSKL
3',5'-cyclic-AMP phosphodiesterase 4B (Homo sapiens), sequence (Q07343 whole entry, looked up): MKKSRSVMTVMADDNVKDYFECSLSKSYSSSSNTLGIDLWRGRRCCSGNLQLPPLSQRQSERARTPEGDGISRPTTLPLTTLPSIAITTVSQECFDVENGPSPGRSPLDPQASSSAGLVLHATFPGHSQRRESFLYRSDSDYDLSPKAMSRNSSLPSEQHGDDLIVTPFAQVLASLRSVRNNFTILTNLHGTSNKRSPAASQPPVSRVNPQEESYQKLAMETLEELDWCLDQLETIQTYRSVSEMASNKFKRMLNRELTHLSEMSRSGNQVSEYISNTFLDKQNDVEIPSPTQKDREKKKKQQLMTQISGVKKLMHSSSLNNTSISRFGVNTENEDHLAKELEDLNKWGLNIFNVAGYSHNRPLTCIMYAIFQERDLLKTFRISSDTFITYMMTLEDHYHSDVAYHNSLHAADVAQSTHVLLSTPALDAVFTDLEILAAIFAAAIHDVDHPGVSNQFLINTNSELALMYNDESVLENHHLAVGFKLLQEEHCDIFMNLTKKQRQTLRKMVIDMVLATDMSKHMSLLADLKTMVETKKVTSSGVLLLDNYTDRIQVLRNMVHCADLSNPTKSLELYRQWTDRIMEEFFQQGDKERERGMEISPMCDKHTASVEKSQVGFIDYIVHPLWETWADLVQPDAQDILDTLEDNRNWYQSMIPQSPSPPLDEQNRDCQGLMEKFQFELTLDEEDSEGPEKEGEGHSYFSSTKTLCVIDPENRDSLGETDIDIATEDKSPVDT
Peroxisome proliferator-activated receptor alpha (Homo sapiens), sequence (Q07869 whole entry, looked up): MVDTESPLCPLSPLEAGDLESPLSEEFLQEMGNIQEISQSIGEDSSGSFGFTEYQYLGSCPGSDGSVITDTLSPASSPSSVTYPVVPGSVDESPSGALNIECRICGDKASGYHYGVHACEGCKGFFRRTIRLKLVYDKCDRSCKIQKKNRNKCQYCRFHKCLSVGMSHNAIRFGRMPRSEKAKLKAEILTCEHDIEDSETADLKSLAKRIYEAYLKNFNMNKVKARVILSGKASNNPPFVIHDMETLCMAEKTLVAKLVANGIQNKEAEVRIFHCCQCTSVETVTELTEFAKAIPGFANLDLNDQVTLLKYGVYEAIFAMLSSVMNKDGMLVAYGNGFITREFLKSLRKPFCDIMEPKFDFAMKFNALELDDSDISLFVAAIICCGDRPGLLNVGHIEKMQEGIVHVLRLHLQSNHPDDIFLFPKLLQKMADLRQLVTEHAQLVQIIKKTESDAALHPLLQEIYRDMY
Cytochrome P450 3A4 (Homo sapiens), sequence (P08684 whole entry, looked up): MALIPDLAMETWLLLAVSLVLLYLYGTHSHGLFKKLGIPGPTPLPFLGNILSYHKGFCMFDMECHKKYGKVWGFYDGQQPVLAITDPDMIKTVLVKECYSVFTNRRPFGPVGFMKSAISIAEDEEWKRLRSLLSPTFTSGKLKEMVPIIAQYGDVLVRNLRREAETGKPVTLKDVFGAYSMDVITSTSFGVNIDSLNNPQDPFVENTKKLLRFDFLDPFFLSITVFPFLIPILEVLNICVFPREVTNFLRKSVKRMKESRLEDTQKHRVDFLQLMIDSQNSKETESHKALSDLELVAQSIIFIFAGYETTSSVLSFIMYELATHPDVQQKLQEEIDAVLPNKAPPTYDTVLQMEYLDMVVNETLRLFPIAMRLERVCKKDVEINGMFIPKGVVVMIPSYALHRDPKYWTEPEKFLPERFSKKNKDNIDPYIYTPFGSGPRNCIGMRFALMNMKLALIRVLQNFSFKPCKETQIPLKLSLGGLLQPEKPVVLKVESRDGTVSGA
Bifunctional 3'-5' exonuclease/ATP-dependent helicase WRN (Homo sapiens), sequence (Q14191 whole entry, looked up): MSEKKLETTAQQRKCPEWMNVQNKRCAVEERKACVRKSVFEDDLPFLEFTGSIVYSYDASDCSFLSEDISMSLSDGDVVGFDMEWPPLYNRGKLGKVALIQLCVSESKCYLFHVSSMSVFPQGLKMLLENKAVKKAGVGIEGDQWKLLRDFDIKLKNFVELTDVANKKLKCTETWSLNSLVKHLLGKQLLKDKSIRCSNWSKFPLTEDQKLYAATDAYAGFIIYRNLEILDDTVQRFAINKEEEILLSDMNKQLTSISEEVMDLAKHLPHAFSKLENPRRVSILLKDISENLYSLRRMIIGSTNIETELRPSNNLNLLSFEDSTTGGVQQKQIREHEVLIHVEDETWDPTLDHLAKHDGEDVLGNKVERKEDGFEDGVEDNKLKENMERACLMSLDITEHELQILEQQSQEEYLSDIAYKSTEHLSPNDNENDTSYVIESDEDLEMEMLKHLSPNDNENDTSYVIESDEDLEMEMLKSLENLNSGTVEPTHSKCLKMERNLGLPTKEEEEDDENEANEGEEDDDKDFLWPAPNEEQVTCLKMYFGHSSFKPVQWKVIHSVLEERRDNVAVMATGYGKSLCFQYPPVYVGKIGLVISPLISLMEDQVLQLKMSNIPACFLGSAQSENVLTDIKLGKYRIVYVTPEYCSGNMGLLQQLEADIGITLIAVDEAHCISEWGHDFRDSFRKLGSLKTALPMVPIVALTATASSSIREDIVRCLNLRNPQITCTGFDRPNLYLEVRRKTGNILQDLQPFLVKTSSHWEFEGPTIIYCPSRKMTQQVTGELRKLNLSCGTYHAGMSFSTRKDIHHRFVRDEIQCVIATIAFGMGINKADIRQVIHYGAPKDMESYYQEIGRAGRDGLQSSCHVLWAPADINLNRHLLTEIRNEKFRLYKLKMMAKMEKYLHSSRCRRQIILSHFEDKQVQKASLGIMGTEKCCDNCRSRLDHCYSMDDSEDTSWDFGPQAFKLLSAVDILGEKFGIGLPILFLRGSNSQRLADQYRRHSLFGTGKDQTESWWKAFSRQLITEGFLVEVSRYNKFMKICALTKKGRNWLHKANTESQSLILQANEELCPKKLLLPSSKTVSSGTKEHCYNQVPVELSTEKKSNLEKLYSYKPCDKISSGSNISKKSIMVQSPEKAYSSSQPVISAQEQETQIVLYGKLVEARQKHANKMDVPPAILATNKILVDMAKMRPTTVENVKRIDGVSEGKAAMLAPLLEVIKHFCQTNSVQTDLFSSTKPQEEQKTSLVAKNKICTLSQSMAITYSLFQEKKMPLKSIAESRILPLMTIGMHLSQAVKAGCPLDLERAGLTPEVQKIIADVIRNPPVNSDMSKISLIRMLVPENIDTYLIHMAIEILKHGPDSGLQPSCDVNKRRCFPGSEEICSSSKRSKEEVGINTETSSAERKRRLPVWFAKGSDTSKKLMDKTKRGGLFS
Retinoic acid receptor RXR-alpha (Homo sapiens), sequence (P19793 whole entry, looked up): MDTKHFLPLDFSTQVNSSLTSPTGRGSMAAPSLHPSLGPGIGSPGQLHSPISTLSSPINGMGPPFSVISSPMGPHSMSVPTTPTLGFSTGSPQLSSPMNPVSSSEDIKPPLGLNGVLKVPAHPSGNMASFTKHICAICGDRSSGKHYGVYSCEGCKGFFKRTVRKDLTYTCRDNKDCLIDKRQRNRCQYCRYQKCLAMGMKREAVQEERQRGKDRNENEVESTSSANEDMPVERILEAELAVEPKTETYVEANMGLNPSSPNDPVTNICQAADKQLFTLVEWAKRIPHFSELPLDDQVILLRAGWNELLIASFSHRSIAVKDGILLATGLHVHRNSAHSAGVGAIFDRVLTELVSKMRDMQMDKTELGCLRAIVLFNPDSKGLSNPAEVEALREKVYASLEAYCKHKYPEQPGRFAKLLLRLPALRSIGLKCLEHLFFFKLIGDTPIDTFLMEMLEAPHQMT
Peroxisome proliferator-activated receptor delta (Homo sapiens), sequence (Q03181 whole entry, looked up): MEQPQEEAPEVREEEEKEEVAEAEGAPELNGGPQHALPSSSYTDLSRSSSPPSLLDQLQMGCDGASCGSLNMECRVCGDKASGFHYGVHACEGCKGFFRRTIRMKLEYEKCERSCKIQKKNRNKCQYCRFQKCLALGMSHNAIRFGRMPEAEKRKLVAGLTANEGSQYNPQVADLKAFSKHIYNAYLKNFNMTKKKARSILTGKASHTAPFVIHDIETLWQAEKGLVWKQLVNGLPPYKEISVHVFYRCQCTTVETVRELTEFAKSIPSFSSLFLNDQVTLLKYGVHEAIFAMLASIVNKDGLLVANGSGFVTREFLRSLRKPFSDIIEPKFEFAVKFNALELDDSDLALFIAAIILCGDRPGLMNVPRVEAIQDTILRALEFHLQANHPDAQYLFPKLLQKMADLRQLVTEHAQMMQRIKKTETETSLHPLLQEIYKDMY

For the compound `COc1ccc(C)cc1N`, in assay [1], the Potency result is “inactive”. Further, the compound was classed as inactive in assay [2].
Turning to `C=CCC1(O)CCC2C3CCC4=CC(=O)CCC4=C3C=CC21C` (stereo unspecified), the Potency result in assay [3] was “inactive”.
In the case of `Cc1c(N)nc([C@@H](CC(N)=O)NC[C@H](N)C(N)=O)nc1C(=O)N[C@H](C(=O)N[C@H](C)[C@H](O)[C@H](C)C(=O)N[C@@H](C(=O)NCCc1nc(-c2nc(C(=O)NCCC[S+](C)C)cs2)cs1)[C@H](C)O)[C@H](O[C@@H]1O[C@@H](CO)[C@@H](O)[C@H](O)[C@@H]1O[C@H]1O[C@H](CO)[C@H](O)[C@H](OC(N)=O)[C@@H]1O)c1cnc[nH]1`, the Potency result in assay [3] is “inactive”.
Turning to `O=[N+]([O-])NC1=NCCN1Cc1ccc(Cl)nc1`, in [3], the Potency entry is “inactive”.
Same read-out and setting: for `CCC(=O)O[C@@](Cc1ccccc1)(c1ccccc1)[C@H](C)CN(C)C` the value was “inactive”.
Consider `CC(=O)Oc1ccc2c3c1OC1C(OC(C)=O)C=CC4[C@@H](C2)N(C)CC[C@]314` (stereo partly specified), for which, in assay [3], the Potency result was “inactive”.
As to `ClC[C@H]1CO1` (tested in a mixture with another compound), the Potency entry in assay [3] is “inactive”.
Same read-out and setting: for `CC12CCC(=O)CC1CCC1C2CCC2(C)C1CCC2(C)O` (stereo unspecified) the value was “inactive”; for `CC1(O)CCC2C3CCC4=CC(=O)CCC4(C)C3(F)C(O)CC21C` (stereo unspecified), “inactive”.
`O=C1c2ccccc2C(=O)N1SC(Cl)(Cl)Cl`: the result in assay [4] and in assay [8] was inactive. In addition, the activation in assay [5] is 3.09% (inactive); in assay [6], -3.47% (inactive). In addition, in assay [7], the max response is 9.12% (inactive).
As for `COc1ccc2c3c1OC1C(O)C=CC4[C@@H](C2)NCC[C@]314` (stereo partly specified), in assay [3], the Potency entry is “inactive”.
As for `CN[C@H](C)Cc1ccccc1`, the Potency entry in assay [3] is “inactive”.
For the compound `O=C(O)CCn1cc(C=C2C(=O)NC(=S)NC2=O)c(-c2cccc(Br)c2)n1`, the Potency in [9] is 6.7 µM (active). Further, the result in assay [10], in assay [11], in assay [12], in assay [13] and in assay [14] was inactive.
In the case of `COC(=O)[C@@]1(Cc2ccccc2)[C@H]2c3cc(C(=O)N(C)C)[nH]c3C[C@H]2CN1C(=O)c1ccccc1`, the result in assay [15] was inactive.
For `CNC(=O)[C@@H]1C[C@H]1[C@@H](NP(=O)(c1ccccc1)c1ccccc1)c1ccccc1`, the compound was classed as inactive in assay [15].
On to `N#CC(Br)(Br)C(N)=O`, for which the compound was called inactive in [4] and in assay [8]. The max response in assay [16] was 6.67%; in assay [7], -5.1% (inactive). The Potency entry in assay [17], in [18] and in [19] was “inactive” throughout. Further, in assay [6], the activation is -0.328% (inactive).
For `O=C1OC(c2cc(I)c(O)c(I)c2)(c2cc(I)c(O)c(I)c2)c2ccccc21`, in assay [3], the Potency is 32.2 µM (active).
As to `CCC1CC2CC3c4[nH]c5ccc(OC)cc5c4CCN(C2)C13` (stereo unspecified), the Potency result in [3] was “inactive”.
For `CCC(=O)OC1[C@@H](N2CCCCC2)C[C@H]2[C@@H]3CC[C@H]4C[C@H](OC(C)=O)[C@@H](N5CCCCC5)C[C@]4(C)[C@H]3CC[C@]12C` (stereo partly specified), the Potency entry in assay [3] was “inactive”.

The values are drawn from PubChem BioAssay (NCATS).
